From PubChem BioAssay
The list is not random: actives were taken first. Their share in the collection is about 7.5%.
SMN2 splice enh: qHTS Assay for Enhancers of SMN2 Splice Variant Expression. HEK293 SMN2-luciferase splicing reporter, luminescence, 30-36 h. Potency, µM (series often up to 46.1 µM), without a hit: top-dose activity change, positive = activation, most hits filed as activators. 210,000 tested, 2.8% active. AID 1458, 2008; further: % of control where 0% means no effect; nearly all actives have a fitted effect of over 55% in size
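qHTS luciferase splicing reporter: luminescence rises when SMN2 exon 7 is included in transfected HEK293 cells. Compound exposure lasted 30-36 h at 37C, with 4.5 mM final sodium butyrate as control, followed by a ONE-Glo read.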
NPC1 prom act: qHTS Assay for NPC1 Promoter Activators; Huh7 NPC1 promoter luciferase reporter, 24 h; 320,000 tested, 2.4% active; AID 485313, 2010; Potency, µM (highest dose often 9.22 µM), inactives show at the highest dose activation, usual class: activators; further: % of control where 0% means no effect; nearly all actives have a fitted effect of over 60% in size
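Luminescence from an NPC1 promoter-driven luciferase reporter in stably transfected Huh7 cells was measured after 24 h compound treatment at 37 °C, followed by 10 min ambient incubation with luciferase detection reagent.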
ELG1 genotoxic: qHTS screen for small molecules that induce genotoxicity in human embryonic kidney (HEK293T) cells expressing luciferase-tagged ELG1; HEK293T ELG1-luciferase reporter, luminescence, 16 h; Potency, µM (titrated, usually from 46 µM), without a hit: at the highest dose activity change, positive = activation, most hits filed as activators; 330,000 tested, 1.3% active; further: % of control where 0% means no effect; nearly all actives have a fitted effect of over 60% in size
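ELG1-luciferase HEK293T cells, 2,000/well; compound pinned in; 16 hr, 37 °C, 5% CO2; ONE-Glo, 30 min RT; luminescence on CCD imager.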
FLuc modulator: qHTS profiling assay for firefly luciferase inhibitor/activator using purifed enzyme and Km concentrations of substrates (counterscreen for miR-21 project); Luciferin 4-monooxygenase (Photinus pyralis), P08659; purified FLuc, Km substrates, luminescence inhibition; Potency, µM (top dose mostly 57.5 µM), without a hit: at the top dose activity change, negative = inhibition, usual class: inhibitors; 360,000 tested, 6.9% active; AID 588342, 2011;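 further: plate controls were vehicle for no effect and reference inhibitor for full effect; nearly all actives have a fitted effect of over 55% in size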
Target sequence (P08659 whole entry, looked up): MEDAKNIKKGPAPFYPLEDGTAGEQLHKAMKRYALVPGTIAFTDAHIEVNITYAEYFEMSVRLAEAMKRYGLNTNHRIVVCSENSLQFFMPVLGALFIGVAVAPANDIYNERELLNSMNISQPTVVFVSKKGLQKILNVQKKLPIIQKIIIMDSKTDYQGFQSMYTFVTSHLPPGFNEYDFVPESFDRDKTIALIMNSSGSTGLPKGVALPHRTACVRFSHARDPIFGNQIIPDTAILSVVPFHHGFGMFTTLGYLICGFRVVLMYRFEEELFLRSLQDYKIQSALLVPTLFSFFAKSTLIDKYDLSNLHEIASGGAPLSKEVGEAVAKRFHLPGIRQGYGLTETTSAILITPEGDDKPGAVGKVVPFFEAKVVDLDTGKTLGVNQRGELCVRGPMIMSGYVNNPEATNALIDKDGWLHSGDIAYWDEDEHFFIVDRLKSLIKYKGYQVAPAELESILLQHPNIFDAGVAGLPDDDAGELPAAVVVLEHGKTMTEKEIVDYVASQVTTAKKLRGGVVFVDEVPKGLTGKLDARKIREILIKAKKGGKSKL
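Purified P. pyralis luciferase (10nM final) with 10uM D-luciferin and 10uM ATP (Km levels) in 50mM Tris acetate pH 7.5, 10mM Mg acetate, 0.01% Tween-20, 0.05% BSA; qHTS 6-point titration, ~60 µM downward; luminescence read.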
Rab9 promoter act: qHTS Assay for Rab9 Promoter Activators; Potency, µM (titrated, usually from 9.22 µM), without a hit: top-dose activation, negative = inhibition, most hits filed as activators; Huh7 Rab9 promoter-luciferase reporter, luminescence, 24 h; 320,000 tested, 2.8% active; AID 485297, 2010; further: % of control where 0% means no effect; nearly all actives have a fitted effect of over 60% in size
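Huh7 cells stably carrying a Rab9 promoter-luciferase reporter, 1500 cells per well in OP-MEM I with 10% FBS, treated with compound 24 hours at 37C. Luciferase activity read by luminescence after 10 minutes with Amplite reagent.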
Luc counter: Counterscreen for Luciferase (Kinase-Glo TM) Inhibition; AID 1379, 2008; Luciferin 4-monooxygenase (Photuris pensylvanica), Q27757; Potency, µM (titrated, usually from 38.3 µM), for inactives: top-dose activity change, negative = inhibition, usual class: inhibitors; 200,000 tested, 0.28% active; Kinase-Glo luciferase, ATP luminescence, 8 min; further: on the % scale 0 is the no-effect control and ±100 the full control effect; nearly all actives have a fitted effect of over 60% in size
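Compounds were added to a substrate mix at pH 7.2 (50 mM imidazole, 10 uM ATP, within the enzyme's linear range), followed by Kinase-Glo detection reagent; luminescence was measured after 8 minutes at ambient temperature.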
The depositor's hits bear a star; ? = inconclusive; · = no result shown. The call rests on the fitted dose curve; in most records, active means well fitted curve in the direction sought with a large enough effect; inconclusive means small, poorly fitted or top-dose-only effect, or another doubt; inactive means no such curve, though single readings can be large; an effect the other way counts as inactive or inconclusive. Potency means the concentration at half of the fitted maximal effect.

SMILES	SMN2 splice enh	NPC1 prom act	ELG1 genotoxic	FLuc modulator	Rab9 promoter act	Luc counter
COc1ccc2c(Cl)c(C(=O)NC3CCS(=O)(=O)C3)sc2c1 (stereo not drawn)	2%	?	15%	-17%	26%	2%
Cc1ccc(NC(=O)N2CCN(C(=O)c3nsc4ccccc34)CC2)cc1C	·	·	·	-20%	·	·
CCc1ccc(Nc2nnc(SCC(=O)NC(=O)c3cccn3C)s2)cc1	11%	1%	?	?	-6%	-2%
Cc1ncoc1C(=O)Nc1ccc(Oc2ccccc2)cc1	-4%	?	5%	15µM*	?	-3%
Cc1noc(C)c1CSc1nc2ccccc2c(=O)n1-c1ccc(F)cc1F	11µM*	-22%	18%	-1%	-11%	2%
Cc1cc(C)c(C)c(N=Nc2nc3ccccc3n2C)c1C	-41%	11%	?	11µM*	19%	-9%
O=C(NCc1cc([N+](=O)[O-])ccc1O)c1cccc(NS(=O)(=O)c2ccccc2)c1	·	-10%	-10%	-19%	-4%	·
CC(C)Oc1ccc(N2C(=O)c3ccccc3C2=O)cc1	-18%	1%	?	7.6µM*	0%	-1%
COc1ccc(CN=C2NN=C(c3ccccc3)CS2)cc1	?	18%	13%	27µM*	?	1%
COc1ccc(Nc2nc(C)cc(C)n2)cc1Cl	·	?	?	19µM*	?	·
Oc1[nH]c2ccccc2c1N=Nc1ccccc1F	22µM*	?	?	?	?	-3%
Cc1ccccc1C(=O)Nc1ccc(C(=O)N/N=C/c2ccncc2)cc1	-23%	7%	8%	-17%	1%	3%
Cc1cc(N/C=C/C(=O)c2ccccc2)ccc1Br	·	?	?	0.48µM*	3.2µM*	·
Cc1cc(-c2ccccc2)nc(N/N=C/c2cccnc2)n1	·	5%	-2%	12µM*	1%	-18%
NC(=O)c1ccc(NC(=O)COC(=O)CNC(=O)c2sc3ccccc3c2Cl)cc1	·	-2%	1%	6.7µM*	-9%	·
CC(c1ccccc1F)n1cc(C(=O)NCCCc2nc3ccccc3[nH]2)nn1 (stereo not drawn)	-12%	-2%	-2%	-1%	-4%	-1%
COc1ccccc1C(=O)N/C(=C\c1cn(S(=O)(=O)N(C)C)c2ccccc12)C(=O)N1CCOCC1	·	-4%	-3%	-1%	-2%	·
COc1ccc(C(=O)Nc2ccc3c(c2)OCCO3)cc1[N+](=O)[O-]	22%	18%	14%	11µM*	?	2%
COc1ccc(C(=O)Cn2nnc(-c3ccccc3F)n2)cc1	·	21%	4%	15µM*	28%	·
Cc1ccc(Cl)cc1NC(=O)COC(=O)CC1CCCCC1	·	-3%	0%	-5%	2%	·
COCC(=O)Nc1ccc(OC)c(Cl)c1	·	11%	12%	1%	10%	·
COc1ccc(CNC(=O)CCC(=O)N2CCSc3ccccc32)cc1	·	·	·	5%	·	·
CC(C)(C)c1cc(NC(=O)C2CCCO2)no1 (stereo not drawn)	?	?	?	15µM*	27%	-2%
Cc1ccc(-c2cn3c(n2)sc2cc(C(=O)N4CCCCC4)ccc23)cc1	·	·	·	-10%	·	·
O=[N+]([O-])c1ccc2nc(-c3ccccc3)n(OCc3ccc(Cl)cc3)c2c1	-22%	2%	0%	?	5%	0%
SMILES	SMN2 splice enh	NPC1 prom act	ELG1 genotoxic	FLuc modulator	Rab9 promoter act	Luc counter
O=C(CSc1nc2ccc(NC(=O)CSc3nnnn3-c3ccccc3)cc2s1)Nc1ccccc1	-29%	-4%	13%	5%	-2%	-1%
Cc1[nH]c2ccccc2c1C(=O)/C=C\c1ccccc1Cl	?	?	?	6µM*	?	-4%
O=C(NC1CCC(O)CC1)c1ccc(Br)o1 (stereo not drawn)	·	·	-1%	·	·	·
CCOc1ccc(N/C=C/C(=O)c2ccc(C)cc2)c([N+](=O)[O-])c1	?	1.4µM*	?	1.3µM*	?	-27%
COc1ccc(-c2cnnc(N/N=C/c3ccc(OC)c(OC)c3)n2)cc1	·	6%	-2%	2.7µM*	0%	-19%
C/C(=N/NC(=O)c1ccccn1)c1ccncc1	·	3.5µM*	?	17µM*	?	·
CC(/C=C/c1ccc(N(C)C)cc1)=N\N=C1\NC(=O)CC(C(=O)Nc2ccccc2)S1 (stereo not drawn)	16µM*	?	8%	2.4µM*	?	1%
NC(=O)C1CCN(C(=O)CC(c2ccccc2)c2ccccc2)CC1	·	1%	-3%	0%	-1%	·
CN=CC1=C(O)c2ccccc2C1=O	17%	4%	11%	3%	0%	-1%
Cc1ccc(NC(=O)Nc2ccon2)cc1Cl	·	21%	3%	19µM*	23%	·
CCc1ccc2oc(-c3cccc(NC(=O)c4cccnc4)c3)nc2c1	16%	?	-2%	1.3µM*	?	5%
c1ccc(-n2nnc3c(N4CCOCC4)ncnc32)cc1	12%	0.32µM*	?	1.5µM*	0.32µM*	?
COc1ccccc1C(=O)Nc1nnc(SCc2cc(=O)n3ccc(C)cc3n2)s1	·	·	·	-14%	·	·
O=C(CSCSCC(=O)Nc1ccc2c(c1)OCO2)Nc1ccc2c(c1)OCO2	-7%	-1%	-2%	17µM*	-4%	-4%
O=C1C2C3C=CC(C3)C2C(=O)N1c1ccncc1 (stereo not drawn)	-7%	3%	0%	2%	-2%	-3%
CC(C)S(=O)(=O)c1oc(-c2cccs2)nc1S(=O)(=O)c1ccc(F)cc1	-74%	·	·	·	·	·
O=C(Nc1cccc(O)c1)c1cc(-c2ccccc2F)no1	·	·	·	1%	·	·
COc1ccc2oc(C(=O)NCCC(C)C)c(C)c2c1	11µM*	3.2µM*	?	3.4µM*	?	-1%
CCCOC(=O)c1cc(-c2ccc(C=O)o2)ccc1Cl	?	22%	11%	?	28%	-1%
CC1=C(c2ccc(F)cc2)[N+](=O)C(C)(C)N1[O-]	·	-5%	-1%	27µM*	-2%	-1%
COc1ccccc1/C=C/C=N/n1c(-c2ccc(F)cc2)n[nH]c1=S	·	3%	0%	?	2%	·
COc1ccc(C(=O)CN2C(=O)COc3ccccc32)cc1	·	-6%	6%	2%	-2%	0%
COc1ccc2oc(C(=O)NN3C(C)CCCC3C)c(C)c2c1 (stereo not drawn)	13%	-7%	1%	-2%	-4%	2%
